The values below come from PubChem BioAssay.

Activity calls are given as the source filed them.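 How the source made its calls, unless noted: active means NADPH fluorescence slope more negative than the mean of all samples by about 3 SD, 99.7% confidence; inactive means the rest.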

Experiment [1] in a line: inhibitors of TNFa-induced NFkB p65 translocation, primary screen, imaging, HUVEC, MLSMR starter and 10KST1 sets (AID 438;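 active means inhibition above 20% together with a positive visual image hit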;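 further: compound added about 3h40 before a 20 min TNFalpha stimulation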;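 on inhibition: signal is the nuclear over cytoplasmic p65 intensity ratio per well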). Conditions: HUVEC TNFa-induced p65 nuclear translocation; cell count: measured here: nuclei count (cytotoxicity indicator), at 2.08 µM; inhibition: at 2 µM, stronger effect = higher value, 0% TNFa-plus-vehicle, 100% no-TNFa wells.
A short description of experiment [2]: inhibitors of mutant huntingtin aggregation, primary screen, imaging, exon1htt(103Q)mCFP cells, high-content imaging (AID 483;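 active means visual image review flags a hit and inhibition of aggregation exceeds 20%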;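 further: compound exposure lasted 3 days before fixation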;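 on nuclei count: percent of the per-plate median nuclei count of sample wells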). The conditions noted are these: exon1htt(103Q)mCFP cell line, aggregate imaging, at 2 µM; inhibition of aggregation: stronger effect = higher value; nuclei count: measured here: cell count, toxicity.
Experiment [3] is described as follows: inhibitors of E-selectin induction by TNFa, primary screen, imaging, HUVEC, immunofluorescence, MLSMR starter and 10KST1 sets (AID 487;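 active means visually confirmed hit in the image check and inhibition above 20%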;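 on inhibition: signal is fraction of cell area covered by stained E-selectin grains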;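 on nuclei count: 100% = median nuclei count of all wells on the same plate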). The conditions noted are these: HUVEC TNFalpha-induced E-selectin immunofluorescence imaging, at 2 µM; inhibition: stronger effect = higher value; nuclei count: measured here: cell number, toxicity.
Experiment [4] addresses Voltage-gated potassium channel subunit beta-2 (Rattus norvegicus) (UniProt P62483). The experiment in a line: KvBeta enzyme negative modulators, primary screen, biochemical, NADPH fluorescence (AID 622;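 active means fluorescence slope higher than the sample average by over 3 SD, cut at about -0.22 in these data, passing the limit was not always enough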;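 further: slope of raw intensity against log time taken from 70 to 1610 s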). Conditions: recombinant KvBeta, 4-cyanobenzaldehyde reduction, at 10 µM, stronger effect = higher value.
The target is the same in experiment [5]. The experiment in a line: KvBeta positive modulators, primary screen, biochemical, NADPH fluorescence (AID 623).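 Further: fluorescence intensity change per second fitted from 20 to 320 s.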 Conditions: Recombinant KvBeta, NADPH fluorescence decrease slope, 10 min; at 10 µM; stronger effect = lower value.
In experiment [6] the target is Alpha-2C adrenergic receptor (Homo sapiens) (UniProt P18825). The experiment in a line: modulators of alpha2C/GIRK thallium flux, primary screen, cell-based, HEK293 alpha2C/GIRK1/2 (AID 624;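 active means fluorescence slope after compound addition differing from the mean of all screened samples at 99.7% confidence, in either direction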;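 further: slope of fluorescence ratio to pre-addition baseline per second over 15 to 24 s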). The conditions noted are these: thallium flux BTC fluorescence, at 10 µM, actives lie on both sides.
Experiment [7] is described as follows: inhibitors of Sendai virus-induced IRF3 signaling, primary screen, TLR/RLR signaling modifier project, cell-based, Sendai virus stimulus, luciferase, 10K MLSCN set (AID 602276;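 active means inhibition at or above 50% at 10 µM; inactive means inhibition below 50%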;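 further: firefly luciferase from ISG56 promoter only with Renilla not read in this screen; 0% = Sendai virus plus DMSO and 100% = medium plus DMSO without virus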). Conditions: HEK293 RL24 IRF3 luciferase reporter, at 10 µM, stronger effect = higher value.
The nature of experiment [8]: inhibitors of poly I:C-induced TLR3 signaling, primary screen, cell-based, poly I:C stimulus, luciferase, 10K MLSCN set (AID 602277;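 active means inhibition of the reporter signal at or above 50%; inactive means inhibition below 50%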). Conditions: HEK293-TLR3 RL24 IRF3 luciferase reporter, at 10 µM, stronger effect = higher value.

Chain of Alpha-2C adrenergic receptor (Homo sapiens) (P18825 whole entry, looked up): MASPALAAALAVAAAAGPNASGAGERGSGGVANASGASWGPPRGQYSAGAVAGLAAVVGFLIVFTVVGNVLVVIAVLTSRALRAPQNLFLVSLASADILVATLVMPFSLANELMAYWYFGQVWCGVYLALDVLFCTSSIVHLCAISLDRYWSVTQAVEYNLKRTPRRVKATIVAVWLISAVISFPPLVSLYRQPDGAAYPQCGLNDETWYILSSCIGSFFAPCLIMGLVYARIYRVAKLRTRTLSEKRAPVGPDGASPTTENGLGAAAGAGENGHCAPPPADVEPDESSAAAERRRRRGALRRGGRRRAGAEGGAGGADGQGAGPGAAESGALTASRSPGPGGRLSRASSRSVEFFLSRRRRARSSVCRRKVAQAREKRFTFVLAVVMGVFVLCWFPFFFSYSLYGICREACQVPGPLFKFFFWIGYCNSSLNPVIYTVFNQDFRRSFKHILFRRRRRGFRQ
Chain of Voltage-gated potassium channel subunit beta-2 (Rattus norvegicus) (P62483 whole entry, looked up): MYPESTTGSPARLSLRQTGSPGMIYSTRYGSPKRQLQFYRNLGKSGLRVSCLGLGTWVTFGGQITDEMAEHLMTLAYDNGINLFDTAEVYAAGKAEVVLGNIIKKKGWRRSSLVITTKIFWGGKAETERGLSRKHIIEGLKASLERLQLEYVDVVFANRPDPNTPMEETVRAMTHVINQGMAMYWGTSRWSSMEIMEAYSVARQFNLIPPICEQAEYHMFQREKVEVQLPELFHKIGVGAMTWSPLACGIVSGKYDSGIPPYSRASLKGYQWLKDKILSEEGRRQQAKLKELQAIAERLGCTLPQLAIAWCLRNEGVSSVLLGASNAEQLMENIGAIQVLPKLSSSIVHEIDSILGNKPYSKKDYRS

Take `Cc1cc(C(=O)CN2C(=O)c3ccccc3C2=O)c(C)n1Cc1cccs1`: the cell count in experiment [1] is 522. The inhibition in experiment [1] was -14.8% (inactive); in experiment [3] it was -3.3% (inactive); in experiment [7], 14.6% (inactive); in experiment [8] it was 52.1% (active). Further, the inhibition of aggregation in experiment [2] was -1% (inactive). The figures for the nuclei count in experiment [2] and in experiment [3] were 112% and 161%, respectively. Moreover, the fluorescence slope in experiment [4] is -0.517 (inactive). Also, the NADPH fluorescence slope in experiment [5] is -0.000116 (inactive). The slope in experiment [6] is 0.00475 (inactive).

As to `O=S(NCc1ccco1)C12CC3CC(CC(C3)C1)C2` (centres undefined), the cell count in experiment [1] turned out to be 426. For the same molecule, the inhibition in experiment [1] is 12.5% (inactive); in experiment [3], -2.2% (inactive); in experiment [7], -5.22% (inactive); in experiment [8] it was 0.485% (inactive). The inhibition of aggregation in experiment [2] was 1.2% (inactive). Also, the nuclei count turned out to be 102% in experiment [2] and 101% in experiment [3]. The fluorescence slope in experiment [4] is -0.582 (inactive). Further, the NADPH fluorescence slope in experiment [5] was -2e-07 (inactive). Also, the slope in experiment [6] is 0.00485 (inactive).

`O=C(CSc1nc2c(c(=O)n1-c1ccc(F)cc1)SCC2)NCC1CCCO1` (centres undefined): the cell count in experiment [1] worked out at 256. Besides, the inhibition in experiment [1] was 9.8% (inactive); in experiment [3] it was -8.7% (inactive); in experiment [7], 17.7% (inactive); in experiment [8] it was 19.7% (inactive). Further, the inhibition of aggregation in experiment [2] was 16.7% (inactive). The results for the nuclei count in experiment [2] and in experiment [3] were 94.5% and 78.2%, respectively. In experiment [4], the fluorescence slope was -0.462 (inactive). In experiment [5], the NADPH fluorescence slope is -5.5e-05 (inactive). Also, the slope in experiment [6] was 0.00463 (inactive).

Regarding `CCCCOc1ccc(C(=O)N2CCC(C)CC2)cc1`, the cell count in experiment [1] turned out to be 323. The inhibition was 7.9% (inactive) in experiment [1], -13.8% (inactive) in experiment [3], -4.61% (inactive) in experiment [7] and -21% (inactive) in experiment [8]. Moreover, the inhibition of aggregation in experiment [2] was -8.4% (inactive). Also, the results for the nuclei count in experiment [2] and in experiment [3] were 99.9% and 87%, respectively. Moreover, the fluorescence slope in experiment [4] is -0.434 (inactive). In addition, in experiment [5], the NADPH fluorescence slope is -5.1e-05 (inactive). Besides, the slope in experiment [6] is 0.00442 (inactive).

In the case of `COc1cc(C)c(-c2cc(C(=O)O)c(C)o2)cc1C(C)C`, in experiment [1], the cell count stood at 451. Also, the inhibition in experiment [1] was -7.7% (inactive); in experiment [3], -99% (inactive); in experiment [7] it was 12.3% (inactive); in experiment [8], 17.2% (inactive). The inhibition of aggregation in experiment [2] was -1.5% (inactive). For the same molecule, the results for the nuclei count in experiment [2] and in experiment [3] were 95.9% and 130%, respectively. Further, the fluorescence slope in experiment [4] is -0.416 (inactive). In addition, the NADPH fluorescence slope in experiment [5] was 6.3e-06 (inactive). Moreover, the slope in experiment [6] is 0.00528 (inactive).

For the molecule `CC1CN(c2nc3ccccc3nc2C(C#N)C(=O)NCc2ccc3c(c2)OCO3)CC(C)O1` (centres undefined), in experiment [1], the cell count turned out to be 340. Besides, the inhibition was 4.7% (inactive) in experiment [1], -24.9% (inactive) in experiment [3], 18.7% (inactive) in experiment [7] and 14.5% (inactive) in experiment [8]. Further, in experiment [2], the inhibition of aggregation is 11.1% (inactive). The nuclei count in experiment [2] amounted to 83.9%; in experiment [3] it was 81.7%. In addition, the fluorescence slope in experiment [4] is -0.347 (inactive). For the same molecule, the NADPH fluorescence slope in experiment [5] is -5.3e-05 (inactive). Besides, in experiment [6], the slope was 0.00757 (inactive).

Consider `CC(C)Cn1c(CN(Cc2ccccc2)Cc2ccccc2)nc2c1c(=O)n(C)c(=O)n2C`, for which the cell count in experiment [1] was determined as 567. The inhibition in experiment [1] was -1% (inactive); in experiment [3], -12.8% (inactive); in experiment [7] it was 9.97% (inactive); in experiment [8] it was 12.9% (inactive). Also, in experiment [2], the inhibition of aggregation was 1.4% (inactive). Besides, the nuclei count in experiment [2] stood at 124%; in experiment [3], 117%. Also, the fluorescence slope in experiment [4] is -0.518 (inactive). In addition, the NADPH fluorescence slope in experiment [5] is -1.8e-05 (inactive). Also, in experiment [6], the slope was 0.00724 (inactive).

For the molecule `Clc1cccc(-c2nnc3sc(-c4ccccc4)nn23)c1`, the cell count in experiment [1] worked out at 625. Besides, the inhibition was -3% (inactive) in experiment [1], -30.8% (inactive) in experiment [3], -35.9% (inactive) in experiment [7] and -59.7% (inactive) in experiment [8]. The inhibition of aggregation in experiment [2] was -8% (inactive). Also, the nuclei count in experiment [2] came out at 108%; in experiment [3] it was 104%. Besides, in experiment [4], the fluorescence slope is -0.372 (inactive). The NADPH fluorescence slope in experiment [5] was -5.3e-05 (inactive). In addition, in experiment [6], the slope is 0.0065 (inactive).

`CCOc1ccc(-c2cn(S(=O)(=O)c3cccc4nsnc34)nc2N)cc1`: the cell count in experiment [1] was determined as 316. Also, the inhibition is -6.1% (inactive) in experiment [1], -29.1% (inactive) in experiment [3], 10.6% (inactive) in experiment [7] and 28.6% (inactive) in experiment [8]. The inhibition of aggregation in experiment [2] is 8% (inactive). In addition, the values for the nuclei count in experiment [2] and in experiment [3] were 107% and 66.8%, respectively. Further, the fluorescence slope in experiment [4] is -0.484 (inactive). In addition, in experiment [5], the NADPH fluorescence slope was -3.8e-05 (inactive). Further, the slope in experiment [6] was 0.00478 (inactive).

`CCn1c(C)nc2cc(C(=O)OCCC(F)(F)F)ccc21`: the cell count in experiment [1] came to 531. Further, the inhibition in experiment [1] was -9% (inactive); in experiment [3] it was 6.2% (inactive); in experiment [7] it was -16.4% (inactive); in experiment [8] it was -104% (inactive). Besides, the inhibition of aggregation in experiment [2] was -1.8% (inactive). For the same molecule, the nuclei count in experiment [2] was 106%; in experiment [3] it was 92.5%. For the same molecule, in experiment [4], the fluorescence slope was -0.263 (inactive). For the same molecule, the NADPH fluorescence slope in experiment [5] was -2.2e-05 (inactive). Besides, in experiment [6], the slope is 0.00759 (inactive).

In the case of `CSCCC(NS(=O)(=O)c1ccc2c(c1)oc(=O)n2C)C(=O)NC1CCCCC1` (centres undefined), the cell count in experiment [1] was 627. Moreover, the inhibition was -6% (inactive) in experiment [1], -35.6% (inactive) in experiment [3], 11.8% (inactive) in experiment [7] and 25.6% (inactive) in experiment [8]. Besides, in experiment [2], the inhibition of aggregation was 7.8% (inactive). Moreover, the nuclei count in experiment [2] is 93%; in experiment [3] it was 106%. For the same molecule, in experiment [4], the fluorescence slope was -0.584 (inactive). In addition, in experiment [5], the NADPH fluorescence slope was -3.7e-05 (inactive). The slope in experiment [6] is 0.00669 (inactive).

As for `Cn1c(C(=O)NCC2CCCO2)cc2c(=O)n(C)c3ccccc3c21` (centres undefined), the cell count in experiment [1] came out at 658. Besides, the inhibition in experiment [1] is -5.5% (inactive); in experiment [3], -71.5% (inactive); in experiment [7], 7.53% (inactive); in experiment [8], 19% (inactive). Also, the inhibition of aggregation in experiment [2] was -1.8% (inactive). Further, the nuclei count in experiment [2] was 115%; in experiment [3] it was 107%. Besides, the fluorescence slope in experiment [4] is -0.583 (inactive). The NADPH fluorescence slope in experiment [5] is -3.1e-05 (inactive). Also, the slope in experiment [6] was 0.00806 (inactive).

Regarding `COc1ccc2cc3cc(C(=O)NCC4CCCO4)oc3nc2c1` (centres undefined), the cell count in experiment [1] is 323. Moreover, the inhibition in experiment [1] is -7.8% (inactive); in experiment [3], -20.5% (inactive); in experiment [7], -11.2% (inactive); in experiment [8], -36.3% (inactive). For the same molecule, the inhibition of aggregation in experiment [2] was 3.3% (inactive). The nuclei count in experiment [2] was 56.8%; in experiment [3] it was 108%. Also, the fluorescence slope in experiment [4] is -0.0444 (active). The NADPH fluorescence slope in experiment [5] was -1.4e-06 (inactive). Besides, in experiment [6], the slope is 0.00645 (inactive).

Regarding `CCOC(=O)C1CCN(c2cc(C)nc3cc(-c4cccc(F)c4)nn23)CC1`, in experiment [1], the cell count came to 675. Further, the inhibition in experiment [1] is -4.7% (inactive); in experiment [3], -82.8% (inactive); in experiment [7], -8.57% (inactive); in experiment [8], -12.2% (inactive). In addition, in experiment [2], the inhibition of aggregation was 12% (inactive). Also, the nuclei count in experiment [2] was 97.8%; in experiment [3], 99.1%. In experiment [4], the fluorescence slope was -0.35 (inactive). In experiment [5], the NADPH fluorescence slope is -1.5e-05 (inactive). Further, the slope in experiment [6] is 0.00523 (inactive).

In general, inhibition refers to the relative decrease from the control value, in per cent.
